Settings in all cases: concentration: 1 μM, replicates: in singlicate; n = 1
Assay [1] concerns T1, LKB1.
T1 construct: gene STK11

Assay [2] relates to T2, LOK.
T2 construct: gene STK10

Assay [3] concerns LRRK2.
The subject of assay [4] is LTK.
The subject of assay [5] is LYN.
Assay [6] relates to T3, LZK.
T3 construct: gene MAP3K13

Assay [7] relates to MAK.
Assay [8] deals with MAP3K15.
Assay [9] deals with MAP3K1.
The test system of assay [10] is MAP3K2.

17 compounds from article PMC5540273 (PLoS ONE, 2017) can be followed below.
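Further: KINOMEscan kinase panel screen.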

Consider `Cc1cc(N2CCC(NS(=O)(=O)c3ccc(F)cc3)CC2)nc(Nc2cccc(C#N)c2)n1.O=C(O)C(F)(F)F` [GSK1653537], for which the “%Inh” value in [1] is 0%; in assay [2], 0%; in assay [3], 20%; in [4], 5%; in [5], 0%; in assay [6], 0%. Besides, the “%Inh” value in assay [7] is recorded as 17%; in assay [8], 3%; in [9], 7%; in assay [10], 60%.
Take `Cc1ccc(O)cc1Nc1cc(C(F)(F)F)nc2ccc(-c3ccncc3)cc12` [GW630823]: the “%Inh” value in assay [1] was 0%; in assay [2], 5%; in assay [3], 0%; in [4], 0%; in [5], 1%; in assay [6], 0%. Also, the “%Inh” value in assay [7] is 7%; in assay [8] it was 0%; in assay [9], 0%; in assay [10] it was 1%.
In the case of `FC(F)(F)c1cc(Nc2nccc(-c3c(-c4ccc(Cl)cc4)nn4ncccc34)n2)ccc1Cl` [GW829351], the “%Inh” value in [1] came out at 0%; in assay [2], 6%; in [3] it was 0%; in assay [4], 0%; in [5] it was 0%; in assay [6], 0%. Besides, the “%Inh” value in [7], in assay [8], in assay [9] and in assay [10] was 0% in each case.
Take `CC(C)(C)OC(=O)NC1CCCN(c2cc(-c3ccc4c(N)n[nH]c4c3)nc(N)n2)C1` (centres unmarked) [GSK2286096]: the “%Inh” value in assay [1], in [2], in [3], in assay [4], in assay [5] and in [6] was 0% each time. For the same compound, the “%Inh” value is given as 17% in assay [7], 0% in assay [8], 10% in assay [9] and 0% in assay [10].
In the case of `CCc1nc(-c2cccc(N(C)S(=O)(=O)c3ccccc3)c2)c(-c2ccnc(Nc3ccc(N4CCN(C(C)=O)CC4)nc3)n2)s1` [GSK1645895], the “%Inh” value in assay [1] is listed as 4%; in assay [2], 15%; in assay [3], 0%; in assay [4] it was 0%; in assay [5], 4%; in assay [6], 0%. Moreover, the “%Inh” value worked out at 22% in assay [7], 0% in assay [8], 22% in assay [9] and 0% in assay [10].
On to `CSc1ccc(NC2=C(c3ccccc3Cl)C(=O)NC2=O)cc1` [SB-342411], for which the “%Inh” value in [1] is on record as 12%; in assay [2] it was 2%; in assay [3] it was 0%; in assay [4] it was 7%; in [5], 0%; in assay [6] it was 0%. Besides, the “%Inh” value in assay [7] was 0%; in assay [8] it was 0%; in [9] it was 14%; in [10], 0%.
In the case of `COc1cc2ncnc(Nc3ccc(OCc4ccccc4Br)c(Cl)c3)c2cc1OC.Cl` [GI261590], the “%Inh” value is reported as 0% in [1]; 96.6% in [2]; 0% in [3]; 14% in assay [4]; 30% in assay [5]; 10% in assay [6]. Also, the “%Inh” value in assay [7] was determined as 33%; in assay [8], 0%; in assay [9], 4%; in [10] it was 0%.
On to `Nc1nc(-c2ccc3c(N)n[nH]c3c2)cc(N2CCCCC2)n1` [GSK2228768], for which the “%Inh” value in assay [1], in assay [2], in assay [3], in [4], in [5] and in assay [6] was 0% throughout. For the same compound, the “%Inh” value in assay [7] was 17%; in assay [8], 0%; in [9], 0%; in [10] it was 0%.
Regarding `O=C(Nc1ccccc1)Nc1ccc(Oc2ccc3nccn3n2)cc1`, the “%Inh” value in assay [1] is 0%; in [2], 39%; in assay [3], 0%; in assay [4], 0%; in assay [5], 0%; in [6], 0%. Besides, the “%Inh” value in assay [7], in assay [8], in assay [9] and in assay [10] was 0% throughout.
Regarding `Cl.Fc1ccccc1COc1ccc(Nc2ncnc3ccc(-c4nnc(C(F)(F)F)o4)cc23)cc1Cl` [GW424170], the “%Inh” value came out at 12% in assay [1]; 0% in [2]; 0% in assay [3]; 0% in [4]; 0% in assay [5]; 0% in assay [6]. The “%Inh” value in [7] turned out to be 10%; in assay [8], 0%; in [9], 0%; in assay [10], 0%.
Take `Cl.c1ccc(Cn2ncc3cc(Nc4ncnc5ccccc45)ccc32)cc1` [GW273749]: the “%Inh” value in assay [1], in assay [2], in assay [3], in assay [4], in [5] and in assay [6] was 0% in each case. For the same compound, the “%Inh” value in assay [7] was 33%; in assay [8], 0%; in assay [9] it was 7%; in [10] it was 0%.
For the compound `Clc1ccc(-c2cc(-c3c[nH]nc3-c3ccccn3)ccn2)cc1` [GW681251], the “%Inh” value was 0% in assay [1]; 30% in assay [2]; 46% in assay [3]; 0% in assay [4]; 0% in assay [5]; 0% in assay [6]. Moreover, the “%Inh” value is recorded as 14% in assay [7], 0% in [8], 26% in assay [9] and 3% in [10].
As to `Nc1n[nH]c2nnc(-c3ccccc3)cc12` [SB-517389], the “%Inh” value in assay [1] came to 0%; in [2], 0%; in assay [3], 0%; in assay [4] it was 0%; in assay [5] it was 69%; in [6], 0%. The “%Inh” value in assay [7] is 0%; in [8], 0%; in assay [9] it was 9%; in [10] it was 5%.
As to `COc1ccc(NC(=O)Nc2ccc(C)c(-c3ccc(C(=O)Nc4ccncc4)cc3)c2)cc1` [GSK1398475], the “%Inh” value was 0% in assay [1]; 0% in assay [2]; 0% in assay [3]; 7% in [4]; 34% in assay [5]; 0% in assay [6]. The “%Inh” value in assay [7] was 10%; in assay [8] it was 0%; in assay [9] it was 0%; in [10], 0%.
On to `COc1ccc(Nc2nccc(N3CCC(NC(=O)Nc4ccc5c(c4)OCO5)C3)n2)cc1` (centres unmarked) [GSK1379745], for which the “%Inh” value is 4% in [1]; 0% in assay [2]; 1% in assay [3]; 18% in assay [4]; 1% in assay [5]; 39% in [6]. Also, the “%Inh” value in assay [7] turned out to be 20%; in assay [8], 3%; in assay [9], 12%; in assay [10], 14%.
With `Cn1cc(-c2ccc3c(c2)CCN3C(=O)Cc2cccc(C(F)(F)F)c2)c2c(N)ncnc21` [GSK2606414], the “%Inh” value in [1] stood at 0%; in assay [2], 0%; in [3], 43%; in assay [4], 15%; in assay [5] it was 0%; in [6], 0%. Further, the “%Inh” value worked out at 0% in assay [7], 0% in [8], 3% in assay [9] and 9% in [10].
Consider `COc1cc2c(Nc3cccc(NC(=O)c4ccccc4)c3)ncnc2cc1OCCCN1CCOCC1` [GSK223810], for which the “%Inh” value was 0% in [1]; 10% in assay [2]; 0% in assay [3]; 0% in assay [4]; 90.3% in [5]; 0% in [6]. The “%Inh” value in assay [7] stood at 0%; in [8], 0%; in assay [9], 0%; in assay [10], 6%.
